Source: PubChem BioAssay

The compounds below were run against E3 ubiquitin-protein ligase XIAP (Homo sapiens) (UniProt P98170) (assay: XIAP binders, primary screen, biophysical, small-molecule microarray, fluorescence 635 nm (AID 1181;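 further: score merges 667 nm emission and signal to noise over triplicate slides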)). Conditions: small-molecule microarray binding, higher = more signal.
E3 ubiquitin-protein ligase XIAP (Homo sapiens), sequence (P98170 whole entry, looked up): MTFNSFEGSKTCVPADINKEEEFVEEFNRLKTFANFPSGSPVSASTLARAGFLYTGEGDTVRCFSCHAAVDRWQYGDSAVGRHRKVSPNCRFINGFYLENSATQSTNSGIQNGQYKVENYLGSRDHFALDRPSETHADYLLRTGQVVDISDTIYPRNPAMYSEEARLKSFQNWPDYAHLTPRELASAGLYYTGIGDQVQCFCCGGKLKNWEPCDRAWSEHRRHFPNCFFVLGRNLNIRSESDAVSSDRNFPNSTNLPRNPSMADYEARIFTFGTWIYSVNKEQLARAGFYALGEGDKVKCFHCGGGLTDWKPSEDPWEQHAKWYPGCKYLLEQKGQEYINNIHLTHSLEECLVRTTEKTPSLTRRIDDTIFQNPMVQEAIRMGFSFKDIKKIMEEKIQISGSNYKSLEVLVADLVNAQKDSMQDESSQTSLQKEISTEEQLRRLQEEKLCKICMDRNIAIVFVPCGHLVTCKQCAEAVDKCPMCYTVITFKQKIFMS

Row | SMILES | composite z-score
1 | C=C(COC)/C(=C/C[C@@H](OC(C)=O)c1ccccc1OCCO)c1cnc2ccccc2c1 | 0.0739
2 | CN(C)CCCNC(=O)[C@@]1(C)c2ccccc2C(=O)N(Cc2ccc(OC(F)(F)F)cc2)[C@H]1c1ccc(CO)cc1 | -0.156
3 | C=CC[C@]1(C(=O)NCC(O)CO)COC(c2ccc(OCCCO)cc2)=N1 (stereo partly specified) | -0.266
4 | C=CCC(OC(C)=O)[C@@H]1[C@@H](N(Cc2cccc3ccccc23)C(=O)c2ccc(-c3ccccc3)cc2)c2cc(OCCCO)ccc2N1C(=O)Cc1ccc2ccccc2c1 (stereo partly specified) | -0.179
5 | CCCCCC1=C2CNC(CC(C)C)(C(=O)OC)C=C2C(C)C1=O (stereo unspecified) | 0.0907
6 | CN1C(=O)[C@@H]2[C@@H](CC(COc3ccccc3)=C3[C@@H](CCc4ccccc4)OB(O)C[C@@H]32)C1=O | -0.02
7 | COC(=O)[C@@]1(Cc2ccc(OC)cc2)[C@H]2c3cc(C(=O)N4CCCC4)n(Cc4ccc(C(F)(F)F)nc4)c3C[C@H]2CN1C(=O)c1ccccc1 | -0.02
8 | C=CCC(OC(C)=O)[C@@H]1[C@@H](N(Cc2cc3ccccc3o2)C(=O)Cc2ccc(OC)cc2)c2cc(OCCCO)ccc2N1C(=O)c1ccc2ccccc2n1 (stereo partly specified) | -0.058
9 | [N-]=[N+]=Nc1ccccc1[C@@H]1OC(c2ccc(OCCCO)cc2)=N[C@]1(Cc1ccccc1)C(=O)NCCN1CCOCC1 | -0.0663
10 | COc1ccc(C(=O)Nc2cccc(CN3C(=O)[C@]4(O[C@H](CC(=O)N5Cc6ccccc6C[C@H]5CO)[C@@H]([Si](C)(C)c5ccc(OC)cc5)[C@@H]4C)c4ccccc43)c2)cc1 | 0.187
11 | C=CCN1C(=O)[C@@]2(O[C@@H](CCn3cc([C@H](O)c4ccccc4)nn3)[C@H]([Si](C)(C)c3ccc(OC)cc3)[C@H]2C)c2cc(N3C(=O)c4cccc5cccc3c45)ccc21 | 0.212
12 | CC(C)(C)N1CC=CC23O[C@@H]4/C=C\CCCOC(=O)C4[C@H]2C(=O)N(CCCCCO)[C@@H]3C1=O (stereo partly specified) | -0.11
13 | CN(C)CCCC[C@@H]1NC(=O)[C@@H]2C[C@H](C(=O)NCCCCCCNC(=O)CS)[C@H](c3ccc(O)cc3)N2C1=O | 0.0013
14 | CC1CC/C=C\[C@H]2OC34C=CCN(CCN5CCOCC5)C(=O)[C@H]3N(CCCO)C(=O)[C@@H]4C2C(=O)O1 (stereo partly specified) | 0.158
15 | COc1ccccc1CN1C(=O)c2ccccc2[C@](Cc2ccccc2I)(C(=O)NCC(C)C)[C@@H]1c1ccc(CO)cc1 | -0.02
16 | COCC(=C=CC[C@H](O)c1ccccc1OCCO)C[C@H](O)COCc1ccccc1 | 0.151
17 | O=C(NC1CC1)[C@@H]1c2ccccc2C(=O)N(Cc2ccc(OC(F)(F)F)cc2)[C@H]1c1ccc(CO)cc1 | -0.239
18 | O=C1C2C=CC(C(O)c3c(F)cccc3Cl)N(Nc3ccc([N+](=O)[O-])cc3)C2C(=O)N1c1ccccc1 (stereo unspecified) | -0.357
19 | C[C@@H]1NC(=O)C([C@@H](C)OCc2ccccc2)NC(=O)[C@@]23C(=O)N[C@@H](Cc4ccccc4)C2[C@H](C)[C@@]2(C)O[C@H]2C3/C=C/C/C=C\CNC1=O (stereo partly specified) | -0.291
20 | CC1CC/C=C\[C@H]2OC34C=CCN(c5ccc(Cl)cc5)C(=O)[C@H]3N(CCCCCCO)C(=O)[C@]4(C)C2C(=O)O1 (stereo partly specified) | 1.65
21 | CC1=C([C@H](O)CCc2ccccc2)[C@H](CO)n2c(=O)n(-c3ccccc3)c(=O)n2C1 | -0.237
22 | CCOC(=O)C[C@H]1[C@H](OC(=O)Cc2ccc3c(c2)OCO3)[C@@H](NC(=O)Cc2ccc(OC)cc2)c2cc(OCCCO)ccc2N1C(=O)Cc1ccc(OC)cc1 | -0.207
23 | COc1ccc(C(O)C2C=CC3C(=O)NC(=O)C3N2Nc2ccc(Cl)cc2Cl)c2ccccc12 (stereo unspecified) | -0.0118
24 | C=C1C(=O)C=C2CN(C(=O)c3ccccc3)[C@@](Cc3ccc(OC)cc3)(C(=O)OC)[C@@H]12 | 0.107
25 | COC(=O)[C@@]1(Cc2ccccc2)[C@H]2c3cc(C(=O)N(C)C)n(Cc4ccc(S(C)(=O)=O)cc4)c3C[C@H]2CN1C(=O)c1ccccc1 | 0.291
26 | CCCNC(=O)[C@@]1(c2ccc([N+](=O)[O-])cc2)CC(=O)N(C(C)C)[C@@H]1c1ccc(CO)cc1 | 0.0692
